The structures appear in SMILES notation. Activity calls are given as the source filed them. How the source made its calls: active means hit-call score of the fitted dose curve at least 0.9, where 1 is the maximum; inactive means score below 0.9.

For seven molecules, outcome and AC50 results are on record in PubChem BioAssay (EPA / NIEHS).

Read-out in test [1]: TIMP metallopeptidase inhibitor 1 (TIMP1), TIMP1 (gene 7076)
Put plainly: BSK_hDFCGF_TIMP1: BioMAP Diversity Plus: hDFCGF Assay for TIMP metallopeptidase inhibitor 1 (TIMP1) Biomarker Activity (AID 2283062). The conditions noted are these: primary human foreskin fibroblasts; actives raise or lower the signal. Put shortly: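 Bidirectional curve fitting against DMSO baseline yielded this endpoint, based on ELISA detection of TIMP-1 in primary human foreskin fibroblasts exposed to compound for 24 h.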

Read-out in test [2]: Monokine induced gamma interferon (MIG), CXCL9 (gene 4283)
Kind of test: BSK_hDFCGF_MIG: BioMAP Diversity Plus: hDFCGF Assay for Monokine induced gamma interferon (MIG) Biomarker Activity (AID 2283063). The conditions noted are these: primary human foreskin fibroblasts; actives raise or lower the signal. The procedure, abridged: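 Endpoint derived by bidirectional fitting relative to DMSO; MIG quantified via ELISA in primary human foreskin fibroblasts harvested 24 h after dosing.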

Read-out in test [3]: Matrix Metallopeptidase 1 (MMP1), MMP1 (gene 4312)
Kind of test: BSK_hDFCGF_MMP1: BioMAP Diversity Plus: hDFCGF Assay for Matrix Metallopeptidase 1 (MMP1) Biomarker Activity (AID 2283064). The conditions noted are these: primary human foreskin fibroblasts; actives raise or lower the signal. Put shortly: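 Primary human foreskin fibroblasts in the hDFCGF system were dosed with test chemical, and MMP1 was measured by ELISA 24 h later. Values come from bidirectional curve fitting against the DMSO baseline.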

Read-out in test [4]: Vascular cell adhesion molecule 1 (VCAM1), VCAM1 (gene 7412)
Kind of test: BSK_hDFCGF_VCAM1: BioMAP Diversity Plus: hDFCGF Assay for Vascular cell adhesion molecule 1 (VCAM1) Biomarker Activity (AID 2283065).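 On AC50: VCAM-1 protein level quantified by ELISA after 24 h chemical exposure.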 To be noted: primary human foreskin fibroblasts; actives raise or lower the signal. The procedure, abridged:
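Measured after 24 h chemical treatment of primary human skin fibroblasts, VCAM-1 was detected by ELISA and concentration-response analysed in both directions versus DMSO vehicle.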

Read-out in test [5]: Intercellular Adhesion Molecule 1 (ICAM1), ICAM1 (gene 3383)
Kind of test: BSK_KF3CT_ICAM1: BioMAP Diversity Plus: KF3CT Assay for Intercellular Adhesion Molecule 1 (ICAM1) Biomarker Activity (AID 2283067). To be noted: primary human keratinocytes with fibroblasts; actives raise or lower the signal. Put shortly: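 Bidirectional curve fitting against a DMSO baseline was applied to ICAM-1 ELISA signal from primary human skin co-cultures harvested 24 h after treatment, with SRB staining of parallel wells for overt cytotoxicity.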

Read-out in test [6]: Interferon-gamma inducible Protein 10 (IP10), CXCL10 (gene 3627)
Kind of test: BSK_KF3CT_IP10: BioMAP Diversity Plus: KF3CT Assay for Interferon-gamma inducible Protein 10 (IP10) Biomarker Activity (AID 2283068). The conditions noted are these: primary human keratinocytes with fibroblasts; actives raise or lower the signal. Put shortly:
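ELISA read-out of IP-10 after 24 h chemical dosing of human skin primary co-culture (keratinocytes, foreskin fibroblasts). Gain or loss of signal relative to DMSO, bidirectional curve fit.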

Test [7] can be described thus: BSK_KF3CT_SRB: Viability Assessment in the BioMAP Diversity Plus: KF3CT Assay (AID 2283069).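 Further: total protein by sulforhodamine B staining as a cytotoxicity measure; read 24 h after compound addition.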 The conditions noted are these: primary human keratinocytes with fibroblasts. The procedure, abridged: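 Human primary keratinocyte plus foreskin fibroblast co-culture exposed to chemicals for 24 h. Total protein measured by 0.1% sulforhodamine B staining after 10% TCA fixation, read at 560 nm; bidirectional fitting versus DMSO baseline.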

Read-out in test [8]: Interleukin-1 alpha (IL1a), IL1A (gene 3552)
Kind of test: BSK_KF3CT_IL1a: BioMAP Diversity Plus: KF3CT Assay for Interleukin-1 alpha (IL1a) Biomarker Activity (AID 2283070). To be noted: primary human keratinocytes with fibroblasts; actives raise or lower the signal. The procedure, abridged:
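Human keratinocyte plus foreskin fibroblast primary co-culture, sampled 24 h after chemical dosing. IL-1a measured by ELISA; responses fitted bidirectionally against DMSO baseline (negative control), so gain or loss of signal both count.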

Read-out in test [9]: TIMP metallopeptidase inhibitor 2 (TIMP2), TIMP2 (gene 7077)
Put plainly: BSK_KF3CT_TIMP2: BioMAP Diversity Plus: KF3CT Assay for TIMP metallopeptidase inhibitor 2 (TIMP2) Biomarker Activity (AID 2283071). The conditions noted are these: primary human keratinocytes with fibroblasts; actives raise or lower the signal. The procedure, abridged:
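Cells: human keratinocytes co-cultured with foreskin fibroblasts. Treat with chemical, 24 h. Measure TIMP-2 by ELISA; fit curves bidirectionally vs DMSO baseline.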

Read-out in test [10]: Transforming growth factor beta 1 (TGFb1), TGFB1 (gene 7040)
Kind of test: BSK_KF3CT_TGFb1: BioMAP Diversity Plus: KF3CT Assay for Transforming growth factor beta 1 (TGFb1) Biomarker Activity (AID 2283072). To be noted: primary human keratinocytes with fibroblasts; actives raise or lower the signal. The procedure, abridged:
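Primary human skin cells (keratinocytes, foreskin fibroblasts) were co-cultured, exposed to test chemical and sampled at 24 h. TGF-b1 levels were measured by ELISA and fitted bidirectionally relative to DMSO.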

Read-out in test [11]: C-C motif chemokine 2 (Homo sapiens) (UniProt P13500)
Kind of test: BSK_KF3CT_MCP1: BioMAP Diversity Plus: KF3CT Assay for Monocyte Chemoattractant Protein 1 (MCP1/CCL2) Biomarker Activity (AID 2283073). The conditions noted are these: primary human keratinocytes with fibroblasts; actives raise or lower the signal. Put shortly: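 Biomarker MCP-1 is measured by ELISA in primary human keratinocytes co-cultured with foreskin fibroblasts, 24 h after chemical treatment; DMSO serves as the negative control and activity baseline.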

Read-out in test [12]: Matrix Metallopeptidase 9 (MMP9), MMP9 (gene 4318)
Kind of test: BSK_KF3CT_MMP9: BioMAP Diversity Plus: KF3CT Assay for Matrix Metallopeptidase 9 (MMP9) Biomarker Activity (AID 2283074).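 On AC50: MMP9 protein level quantified by ELISA in the co-culture.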 The conditions noted are these: primary human keratinocytes with fibroblasts; actives raise or lower the signal. Put shortly:
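Keratinocyte plus foreskin fibroblast human primary skin co-culture was dosed with chemical and MMP-9 was quantified by ELISA 24 h later. Bidirectional curve fitting used DMSO as negative control and activity baseline.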

Read-out in test [13]: urokinase plasminogen activator (uPA), PLAU (gene 5328)
Kind of test: BSK_KF3CT_uPA: BioMAP Diversity Plus: KF3CT Assay for urokinase plasminogen activator (uPA) Biomarker Activity (AID 2283075). The conditions noted are these: primary human keratinocytes with fibroblasts; actives raise or lower the signal. The procedure, abridged:
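Human keratinocyte plus foreskin fibroblast primary co-culture exposed to chemical for 24 h. uPA levels were quantified by ELISA, and activity was fitted bidirectionally against a DMSO negative-control baseline.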

Read-out in test [14]: CD40, CD40 (gene 958)
Kind of test: BSK_LPS_CD40: BioMAP Diversity Plus: LPS Assay for CD40 Biomarker Activity (AID 2283076). The conditions noted are these: primary human HUVEC with PBMC; actives raise or lower the signal. Put shortly:
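Using a multiplexed primary human co-culture (umbilical vein endothelium plus PBMC), CD40 was read by ELISA 24 h after dosing, with cytotoxicity tracked by sulforhodamine B staining of parallel cultures and activity fitted bidirectionally versus DMSO.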

Read-out in test [15]: E-selectin (Homo sapiens) (UniProt P16581)
Kind of test: BSK_LPS_Eselectin: BioMAP Diversity Plus: LPS Assay for Eselectin Biomarker Activity (AID 2283077). To be noted: primary human HUVEC with PBMC; actives raise or lower the signal. Put shortly:
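Dose chemical onto LPS-driven HUVEC/PBMC co-culture; after 24 h, run ELISA for E-selectin; fit up- and down-going responses relative to DMSO control.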

Read-out in test [16]: Interleukin-8 (IL8), CXCL8 (gene 3576)
Put plainly: BSK_LPS_IL8: BioMAP Diversity Plus: LPS Assay for Interleukin-8 (IL8) Biomarker Activity (AID 2283078). To be noted: primary human HUVEC with PBMC; actives raise or lower the signal. Put shortly:
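In this LPS system, chemical-treated human umbilical vein endothelium/PBMC co-cultures were harvested at 24 h for IL-8 ELISA.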

Test [17] is described as follows: BSK_LPS_SRB: Viability Assessment in the BioMAP Diversity Plus: LPS Assay (AID 2283079).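 Further: total protein by sulforhodamine B absorbance as a cytotoxicity measure; measured one day after compound addition.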 The conditions noted are these: primary human HUVEC with PBMC. Put shortly: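 Cytotoxicity endpoint in human endothelial–PBMC co-culture: 24 h exposure, then SRB (0.1%) staining, 560 nm read.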
Read-out in test [18]: Interleukin-1 alpha (IL1a), IL1A (gene 3552)
Put plainly: BSK_LPS_IL1a: BioMAP Diversity Plus: LPS Assay for Interleukin-1 alpha (IL1a) Biomarker Activity (AID 2283080). To be noted: primary human HUVEC with PBMC; actives raise or lower the signal. The procedure, abridged: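 Primary human HUVEC and PBMC co-culture stimulated with LPS is dosed and harvested at 24 h. Both increases and decreases in ELISA-measured IL-1a are scored relative to DMSO.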

Read-out in test [19]: Plasminogen activator inhibitor-1 (PAI1), SERPINE1 (gene 5054)
Kind of test: BSK_hDFCGF_PAI1: BioMAP Diversity Plus: hDFCGF Assay for Plasminogen activator inhibitor-1 (PAI1) Biomarker Activity (AID 2283066). The conditions noted are these: primary human foreskin fibroblasts; actives raise or lower the signal. The procedure, abridged:
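Primary dermal fibroblasts (human foreskin), hDFCGF system; compound 24 h; PAI-1 by ELISA; bidirectional fit vs DMSO control.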

Read-out in test [20]: Monocyte Chemoattractant Protein-1 (MCP1), CCL2 (gene 6347)
Put plainly: BSK_LPS_MCP1: BioMAP Diversity Plus: LPS Assay for Monocyte Chemoattractant Protein-1 (MCP1) Biomarker Activity (AID 2283081).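 On AC50: secreted MCP-1 protein quantified by ELISA in culture supernatant.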 To be noted: primary human HUVEC with PBMC; actives raise or lower the signal. Put shortly: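 Values derive from bidirectional fitting against DMSO of ELISA-measured MCP-1 in a human primary endothelial and mononuclear cell co-culture, 24 h after chemical addition under LPS activation.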

Sequence of E-selectin (Homo sapiens) (P16581 whole entry, looked up): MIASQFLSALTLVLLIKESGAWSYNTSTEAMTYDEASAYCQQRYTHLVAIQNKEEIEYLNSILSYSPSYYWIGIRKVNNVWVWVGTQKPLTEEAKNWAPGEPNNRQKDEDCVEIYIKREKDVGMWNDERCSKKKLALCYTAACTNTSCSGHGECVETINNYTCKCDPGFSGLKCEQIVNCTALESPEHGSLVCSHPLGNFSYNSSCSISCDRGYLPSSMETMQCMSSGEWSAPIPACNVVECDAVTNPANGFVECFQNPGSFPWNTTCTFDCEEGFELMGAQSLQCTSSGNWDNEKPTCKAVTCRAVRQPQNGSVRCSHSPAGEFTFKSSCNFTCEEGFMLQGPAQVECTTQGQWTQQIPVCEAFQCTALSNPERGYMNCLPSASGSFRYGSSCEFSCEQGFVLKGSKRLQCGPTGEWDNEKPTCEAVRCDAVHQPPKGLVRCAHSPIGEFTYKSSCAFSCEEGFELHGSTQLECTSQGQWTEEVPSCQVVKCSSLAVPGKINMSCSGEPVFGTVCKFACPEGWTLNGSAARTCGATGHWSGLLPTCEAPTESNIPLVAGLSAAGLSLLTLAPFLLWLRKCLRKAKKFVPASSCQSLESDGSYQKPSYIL

Turning to `c1ccc(N=Nc2ccccc2)cc1`, the result in test [1], in [2], in test [3], in test [4], in test [5] and in test [6] was inactive. Besides, the outcome in test [7], in test [8], in test [9], in test [10], in [11] and in test [12] was inactive. Further, the outcome in test [13], in test [14], in test [15], in test [16], in [17] and in test [18] was inactive.

As to `Oc1ccc2ccc3cccc4ccc1c2c34`, the result in [1], in test [3], in test [5], in test [7], in test [11] and in test [13] was inactive. For the same molecule, the AC50 (in general, the midpoint of the concentration-response curve, whichever way the signal moves) in test [2] is 7.57 µM (active); in test [4], 8.34 µM (active); in [19], 22.5 µM (active); in test [6] it was 26.7 µM (active); in test [8] it was 20 µM (active); in [9] it was 31.3 µM (active). Besides, the AC50 is 31.7 µM (active) in test [10]; 15.3 µM (active) in [12]; 20 µM (active) in [14]; 31.4 µM (active) in [15]; 30.5 µM (active) in test [16]; 32 µM (active) in [17]. Also, the results for the AC50 in [18] and in [20] were 29.2 µM (active) and 29.7 µM (active), respectively.

Consider `COP(=S)(OC)SCN1C(=O)c2ccccc2C1=O`, for which the result in test [1], in [2], in [3], in [4], in [5] and in test [6] was inactive. For the same molecule, the outcome in [7], in test [8], in [9], in test [10], in test [11] and in test [12] was inactive. Moreover, the outcome in test [13], in test [14], in [15], in [16], in [17] and in test [18] was inactive.

Turning to `C[N+](C)(C)CC1CO1` (configuration not stated), the result in test [1], in test [2], in [3], in test [4], in test [19] and in test [5] was inactive. For the same molecule, the outcome in [6], in test [7], in test [8], in test [9], in [10] and in [11] was inactive. Moreover, the result in test [12], in [13], in [14], in [15], in test [16] and in test [17] was inactive. Besides, the outcome in test [18] and in test [20] was inactive.

Take `O=C(Nc1ccccc1)c1ccccc1I`: the result in test [1], in test [2], in [3], in test [4], in test [5] and in test [6] was inactive. Moreover, the outcome in [7], in test [8], in test [9], in test [10], in test [11] and in [12] was inactive. For the same molecule, the outcome in test [13], in test [14], in [15], in [16], in [17] and in [18] was inactive.

For the molecule `CC(C)(O)c1cnn2c(-c3ccc(F)c(-c4c(F)cccc4C#N)c3)cnc2n1`, the outcome in [1], in [2], in [4], in test [19], in test [5] and in test [8] was inactive. Moreover, the outcome in test [11], in [14], in [15], in test [17], in [18] and in test [20] was inactive. The AC50 is 6.43 µM (active) in [3]; 23.2 µM (active) in [6]; 33.2 µM (active) in [7]; 31 µM (active) in [9]; 36 µM (active) in [10]; 34.6 µM (active) in test [12]. For the same molecule, the AC50 in test [13] was 31.9 µM (active); in test [16], 3.82 µM (active).

Regarding `Cc1ccc([N+](=O)[O-])cc1`, the result in test [1], in test [2], in test [3], in test [4], in test [5] and in test [6] was inactive. In addition, the result in [7], in test [8], in [9], in test [10], in test [11] and in [12] was inactive. Besides, the outcome in [13], in test [14], in [15], in test [16], in test [17] and in [18] was inactive.
